# High-throughput results as filed in PubChem BioAssay.
# Shown are actives, neighbours in structure and some others; about 6.2% of the full set was active somewhere.
# HCMV antiviral – qHTS Assay for inhibitors of the human cytomegalovirus (HCMV). AID 1259415, 2018. hit rate 4.5% among 410,000. activity change, negative = inhibition, % at 57.5 µM. HFF cells, HCMV-luciferase reporter, 72 h; hits give low values; in the data active means activity change below about -60%; inconclusive means no clear call, values can overlap the other calls; inactive means above about -39%
#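 After 16 h attachment at 37C, HFF cells received test compound and HCMV-luciferase (1 PFU/cell); reporter luminescence read 72 h later, data normalized against buffer-only and known inhibitor Salinomycin.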
# MARV entry inh – qHTS for inhibitors of binding or entry into cells for Marburg Virus. Potency, µM (doses to about 37.8 µM), for the others: at the top dose activity change, negative = inhibition, hits mostly inhibitors. Marburg virus pseudotyped entry inhibition, cell reporter. hit rate 1.8% among 300,000. AID 540276, 2011; calls by dose curve; tested in HEK293 cells; further: potency means the concentration at half of the fitted maximal effect
# Lassa entry inh – qHTS for Inhibitors of binding or entry into cells for Lassa Virus. Lassa virus pseudotype entry inhibition, cell reporter. hit rate 1.2% among 300,000. Potency, µM (highest dose often 37.9 µM), for inactives: at the highest dose activity change, negative = inhibition, usual class: inhibitors; calls by dose curve; tested in HEK293 cells; further: potency means the concentration at half of the fitted maximal effect; nearly all actives have a fitted effect of over 50% in size
# FMDV inh – High Throughput Screening for Foot and Mouth Disease Virus Antivirals | FMDV antiviral cell-based qHTS | Potency, µM (highest dose often 57.9 µM), for inactives: top-dose activity change, negative = inhibition, usual class: inhibitors | hit rate 1.2% among 410,000 | AID 1159524, 2015; calls by dose curve; tested in HEK293T cells; further: read-out not given here; potency means the concentration at half of the fitted maximal effect; nearly all actives have a fitted effect of over 45% in size
# * hit, by the source's call; ? = inconclusive; / = not tested or not shown; ! = a repeat was not active; [ ] = dose if it differs, or a comment. On the % scale 0 is the no-effect control and ±100 the full control effect.
SMILES,HCMV antiviral,MARV entry inh,Lassa entry inh,FMDV inh
c1cc(OCCN2CC2)ccn1,-100*,7.1µM*,-24%,-1%
C/C(CCN1CCCc2nc(C)c(C)cc21)=N\O[C@H](C)CN1CCCc2nc(C)c(C)cc21,/,-41%[14.2 µM],/,/
C[C@@H]1CN([C@H](C)CO)C(=O)CCCn2cc(nn2)CO[C@H]1CN(C)C(=O)Oc1ccccc1,-25,/,/,/
CCOc1ccc(NC(=O)c2nc3nc(C)cc(C(F)F)n3n2)cc1,-5,13%[46.1 µM],-2%[46.1 µM],6%
CN(C)C(CNC(=O)c1ccc(-c2ccccc2)cc1)c1ccccc1 (stereo unspecified),-2,11µM*,-22%,-7%
O=[N+]([O-])c1cccc(COc2ccc(CO)cc2)c1,44,?,/,/
O=C(NCCCN1CCN(c2cccc(Cl)c2)CC1)Nc1ccccc1C(F)(F)F,-20,?,21%[46.1 µM],-31%
c1ccc(-c2ccc3c(c2)c2c4n3CCN=C4CCC2)cc1,-15,26µM*,-5%,0%
COc1ccc(CC(=O)Nc2nc(C(C)(C)C)cs2)cc1,?,?,4.5µM*,?
Cc1ccccc1S(=O)(=O)NC(=O)C1(C)CCN1C(=O)c1cccc(F)c1 (stereo unspecified),-27,/,/,8%
CCN(Cc1ccncc1)Cc1nc(Cc2ccccc2Cl)no1,-61*,/,/,?
c1ccc(C(c2ccccc2)N2CCCC3(CCNCC3)C2)cc1,/,/,/,-18%
C#CCCCON=C1C[C@@H](O)[C@@H](O)[C@@H]2[C@H]3C(=O)N(C(C)(C)C)C(=O)[C@@H]3CC[C@H]12,/,12%[14.2 µM],/,/
CC(=O)[C@@]1(O)C(C)CC2C3C=C(C)C4=Cc5c(cnn5-c5ccccc5)C[C@]4(C)C3C(O)C[C@@]21C (stereo partly specified),?,7.9µM*,?,-18%
OCCNCc1cc(Br)ccc1OCc1ccc(Cl)cc1Cl,-17,11µM*,11µM*,0%
CC(C)(C)c1ccc(CN2N=Nc3ccccc3S2(=O)=O)cc1,?,?,11µM*,?
CC1CCCCN1Cc1c(O)ccc2c(=O)c(-c3ccccc3)coc12 (stereo unspecified),-69*!,?,-5%,8%
O=C(NCc1cccc(Cl)c1)c1cc(COc2ccc3ncccc3c2)on1,?,?,?,16µM*
CCN(Cc1ccc(OC)cc1)c1ccc(-c2nc(-c3ccncc3)no2)cc1[N+](=O)[O-],9,2%[46.1 µM],2%[46.1 µM],-17%
COc1ccc(CC(=O)Nc2nc3c(s2)CC(C)CC3)cc1 (stereo unspecified),16,?,16%[46.1 µM],20%
O=C1Nc2ccccc2/C1=C/C(=O)c1cccs1,-95*,?,-15%,22µM*
N#Cc1cccc(NC(=O)N2CCCC3(CCN(C(=O)c4cc(C(F)(F)F)cc(C(F)(F)F)c4)CC3)C2)c1,/,/,/,-10%
Cc1cc(C)cc(-n2cc(C(=O)O)c(=O)cc2C)c1,-80*,?,10%[46.1 µM],-15%
Cc1ccc(F)cc1CNC(=O)c1cc(COc2ccc3ncccc3c2)on1,-96*,?,?,25µM*
COc1ccccc1Oc1ccc(Oc2ccccc2OC)cc1,-19,10µM*,?,-20%
SMILES,HCMV antiviral,MARV entry inh,Lassa entry inh,FMDV inh
O=C(Cc1ccccc1)N1CCN(Cc2ccc([N+](=O)[O-])cc2)CC1,?,?,-7%,-23%
Cc1ccc(S(=O)(=O)N[C@@H]2COC(=O)[C@@H](C)COC(=O)C/C=C/[C@H]2C)cc1,/,7%[14.2 µM],/,/
OC(c1ccccc1)C(O)c1ccccc1 (stereo unspecified),26,/,/,-11%
CC1CCN(c2nnc(-c3cccs3)c3ccccc23)CC1,-66*,0%,/,0%
CC1(Cc2cc(Cl)ccc2C(F)(F)F)C(=O)Nc2cc(-c3ccccc3Cl)ccc21 (stereo unspecified),3,/,/,-18%
C/C(=N/NC(=O)CNc1ccc(C)cc1)c1ccc(Cl)cc1,-13,-7%,-34%,/
COc1ccc(S(=O)(=O)N(CC(=O)N(C)Cc2ccccc2)c2ccc(Cl)cc2)cc1,-30,-13%[46.1 µM],?,5%
Cn1c(SCC(=O)N2c3ccccc3CCc3ccccc32)nnc1-c1cc2ccccc2cc1O,-65*,?,-15%,0%
CCOC(=O)c1c(NC(=O)/C=C/c2ccc(OCC)cc2)sc(C)c1C,4,-2%[46.1 µM],-11%[46.1 µM],6%
Cc1cc(N(CCCl)CCCl)ccc1/C=N/N=C(\N)c1cnccn1,-16,2.2µM*,?,19%
O=[N+]([O-])c1cc([N+](=O)[O-])c(Oc2cc(Cl)cc(Cl)c2)cc1NN1CCCCC1,-78*,/,/,-19%
O=C(Nc1ccccc1)NN(C(=O)CCl)c1ccccc1,-102*,?,?,20µM*
O=C(CCNS(=O)(=O)c1cccc2nonc12)Nc1ccc(F)cc1,2,?,3%[46.1 µM],-4%
CCC[C@H](CCC(=O)Nc1ccc(C(=O)OCC)cc1)C(=O)O,/,-6%,/,/
O=C(CSc1nnc(NC(=O)c2ccc3c(c2)OCO3)s1)NCc1ccco1,14,7.1µM*,?,-33%
Cc1cc(C)nc(N2CCC(C(=O)N3CCN(c4cc(Cl)ccc4C)CC3)CC2)n1,53,?,-11%,28µM*
CCCCNC(=S)N/N=C/c1cccc(OCC)c1O,-32,-1%[46.1 µM],7%,-15%
Cc1ccc2oc(-c3ccc(Cl)cc3)c(O)c(=O)c2c1,-77*,?,1%[46.1 µM],29%
CCCNC(=O)OC[C@H]1O[C@H](CCON=C(C)CCN2CCCCc3nc(C)c(C)cc32)C=C[C@H]1Oc1ccc(OC)cc1,/,-26%[14.2 µM],/,/
CCN(CC)C(=O)c1ncn2c1C(=O)NC[C@H]2C,-29,/,/,/
O=C(NNc1nc2ccccc2s1)c1ccc(F)cc1,-15,?,-14%,20%
O=C1Nc2ccccc2/C1=C/c1cnc[nH]1,?,?,11%,112%
Cc1cc(C)cc(Cn2ncc(Cl)c(Cl)c2=O)c1,-84*,11µM*,?,28µM*
Cc1cc(NC(=O)c2ccco2)cc(-c2nc3cc(Cl)ccc3o2)c1O,-61*,1%[46.1 µM],19%[46.1 µM],0%
COCCn1c(-c2cccc([N+](=O)[O-])c2)nc2c1c(=O)[nH]c(=O)n2Cc1ccccc1,-87*,?,?,-14%
SMILES,HCMV antiviral,MARV entry inh,Lassa entry inh,FMDV inh
CCn1c(Oc2ccccc2)nc2c1c(=O)n(C)c(=O)n2C,-60*,12%,3%,-7%
CC(C)NC(=O)N1CC[C@@]2(CCCN(C(=O)Oc3ccccc3)C2)C1,/,/,/,-7%
COc1ccc(C(=O)COc2nc(C)cc(C)c2C#N)cc1,-64*,?,-4%,-10%
N/C(=N\OC(=O)c1ccc(=O)n(Cc2ccccc2)c1)c1ccccn1,0,?,?,35%
Cc1cccc(-c2nnc(SCC(=O)NC3CCCCC3)o2)c1,-7,1%[46.1 µM],-2%[46.1 µM],10%
Cc1ccc(-c2ccnc3cc(C)nn23)cc1,?,/,/,26%
COc1ccc(Br)cc1C(=O)Nc1ccccc1N1CCCC1,?,/,/,5%
COC(=O)[C@@H]1C[C@@H](NC(=O)c2cccc3c(C)c(C)[nH]c23)CN1Cc1cccc2ccccc12,/,/,/,-2%
